# Assay outcomes from PubChem.
# Compounds with a hit are over-represented: about 2.1% of the library has one in this group of screens.
# IEC-6 cytotox: IEC-6 cytotoxicity, counter-screen for KLF5 inhibitors; inhibition, % at 5 µM; hit rate 0.78% among 290,000; luminescence viability; in the data active = inhibition above about 22%;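 also: 0% = plate median of test compound wells and 100% = cytotoxic reference compound wells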
# aSyn 5UTR inh: MLPCN primary screen, SNCA 5' untranslated region; alpha-synuclein 5'UTR reporter, inhibitor activity; inhibition, % (tested at 7.5 µM); hit rate 0.82% among 300,000; AID 1813; in the data active = inhibition above about 60%;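 also: H4 neuroglioblastoma cells stably carrying SNCA 5'UTR luciferase fusion; 0% = DMSO wells and 100% = positive control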
# APP 5UTR inh: APP translation inhibition; SH-SY5Y APP 5'UTR-luciferase reporter, luminescence; inhibition, % at 2 µM; hit rate 0.82% among 190,000; AID 1285;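 active = inhibition above a set limit, derived from the sample mean plus 3 SD, cut at about 45% in these data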
# BaF3 tox: counter-screen for JAK2V617F inhibitors: parental Ba/F3 viability inhibitors; CellTiter-Glo ATP luminescence; inhibition, % at 5.6 µM; hit rate 1.1% among 220,000; AID 1486;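 active = inhibition above a per-campaign cutoff, the mean inhibition of all tested compounds plus 3 SD, cut at about 27% in these data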;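 also: 0% = DMSO wells and 100% = JAK Inhibitor I control wells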
# Ba/F3 V617F tox: lowers viability of Ba/F3 cells expressing EpoR and JAK2V617F. ATP luminescence. inhibition, % at 5.6 µM. hit rate 1.1% among 220,000;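 active = inhibition above the campaign mean plus 3 SD over all tested compounds, cut at about 24% in these data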;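 also: cytokine-independent growth of Ba/F3 cells driven by EpoR plus mutant JAK2; 0% = DMSO-treated cells and 100% = JAK inhibitor I control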
# KLF5 inhibitor: inhibitors of KLF5 expression. inhibition, % at 5 µM. DLD-1 KLF5 promoter-luciferase reporter, luminescence. hit rate 0.23% among 290,000;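 active = inhibition above a per-plate limit of that plate's mean compound inhibition plus 3 SD, cut at about 60% in these data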;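 also: 0% = DMSO wells and 100% = LY294002 at 200 µM; higher means less KLF5 promoter-driven luciferase light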
# * marks the source's active call; other numbers are inactive results; . = no result given.
SMILES,IEC-6 cytotox,aSyn 5UTR inh,APP 5UTR inh,BaF3 tox,Ba/F3 V617F tox,KLF5 inhibitor
COc1ccc(/C=N/Nc2nncc3ccccc23)cc1,-1,67*,-188,7,0,-91
O=C(NCc1ccco1)c1ccc(Cn2c(=O)c3ccccc3n(Cc3cccc(Cl)c3)c2=O)cc1,2,64*,1,3,-1,-9
C/C(=N\N=C1\NC(=O)C(CC(=O)Nc2ccc(C)c(Cl)c2)S1)C(C)(C)C (stereo unspecified),6,-3,-14,-1,-3,4
Cn1ncc(N=Cc2c(O)ccc3ccccc23)c1C(=O)Nc1cccc(Cl)c1,-6,-27,7,5,0,-7
CCc1nc2ccccc2c2nc3ccccc3n12,5,-50,2,7,5,-23
CC12CCC(=O)N1C(C(=O)NCc1ccc(Cl)cc1Cl)CS2 (stereo unspecified),.,8,.,.,.,.
O=[N+]([O-])c1ccc(Sc2cccc[n+]2[O-])c2nonc12,100*,85*,.,105*,99*,13
CC1Cc2ccccc2N1c1ncnc(N)c1[N+](=O)[O-] (stereo unspecified),-1,69*,48*,-7,-4,30
COc1ccc(NC(=O)CSc2ccc3nnc(CCNC(=O)c4ccccc4)n3n2)cc1OC,-1,-13,.,.,.,-23
O=C(CN1C(=O)c2ccccc2S1(=O)=O)N1CCN(c2ccccc2F)CC1,-4,14,3,7,0,2
CCCN1CCCc2cc(CN)ccc21,6,12,0,63*,63*,-13
Cc1cc(N2CCN(c3nc4ccccc4s3)CC2)n2ncnc2n1,5,-42,12,48*,44*,-25
Cc1nn(C)c(C(=O)NCc2ccc(Cl)cc2)c1Cl,0,4,7,34*,18,-19
COc1ccc(CC2SC(N)=NC2=O)cc1 (stereo unspecified),3,3,.,.,.,2
O=C(NCc1ccc2c(c1)OCO2)C(=O)NCC1OCCCN1S(=O)(=O)c1cc(F)ccc1F (stereo unspecified),-4,-4,.,.,.,-13
CCOC(=O)CSc1nnc(NC(=O)CN2CCCCC2)s1,3,-3,.,.,.,-2
CCCCCCCCOC(=O)C[N+](C)(C)C/C=C(/C)Cl,-4,-15,-13,53*,32*,-19
O=C(Nc1ccc([N+](=O)[O-])cc1)Nc1nc(-c2ccc(Cl)s2)cs1,-10,92*,56*,4,-2,6
COc1ccc(C(=O)/C=C/C(=O)N(CC(=O)NC2CCCCC2)CC2CCCO2)c(O)c1 (stereo unspecified),11,73*,71*,4,3,-2
CC1CCN(C(=O)Cn2c3ccccc3c3nc4n(c(=O)c32)CCS4)CC1,2,8,.,.,.,11
COc1ccc(N2C(N)=NC(N)=NC23CCCC3)cc1,-4,1,21,64*,57*,-8
OC1(c2cccc(C(F)(F)F)c2)CCN(c2ncnc3c2[nH]c2ccc(F)cc23)CC1,-1,.,15,35*,20,-13
O=C(c1c[nH]c2ccccc12)C(O)C(c1ccccc1)N1CCOCC1 (stereo unspecified),-3,-13,-6,4,-4,-11
CCOc1ccc2nc(NC(=O)c3ccccn3)sc2c1,13,80*,.,3,5,-34
Cc1ccc(OCCn2cnc3c2c(=O)n(C)c(=O)n3C)cc1,9,9,.,.,.,6
SMILES,IEC-6 cytotox,aSyn 5UTR inh,APP 5UTR inh,BaF3 tox,Ba/F3 V617F tox,KLF5 inhibitor
O=C(COc1ccccc1Cl)N1CCN(c2ccc(F)cc2)CC1,-1,12,-12,93*,0,-11
Clc1ccc(Nc2ncnc3ccc(Br)cc23)cc1,26*,-30,10,11,5,8
CC[n+]1c(C)sc2c3ccsc3ccc21,-15,-24,11,2,-4,-11
O=C(CNC(=O)c1ccccc1Br)N/N=C/c1cc(Br)ccc1O,-2,70*,32,3,-1,-3
CC1=CC(=O)C(C(C)C)=C/C1=N/OS(=O)(=O)c1ccccc1,-1,-23,.,104*,99*,-15
COc1ccc(NC(=O)Cc2ccccc2F)cn1,5,-20,-2,1,4,0
CCc1nc(SCC(=O)Nc2ccccc2Cl)n[nH]1,7,2,.,.,.,-4
NNC(=O)c1cccc(COc2ccccc2Br)c1,2,-72,-173,3,-1,-113
CCCC[n+]1ccn(-c2nc3ccccc3nc2[N-]S(=O)(=O)c2ccccc2)c1,-2,-15,5,0,-4,-6
O=C(Nc1ccc(F)cc1F)Nc1ccc(F)cc1F,-1,-87,-45,56*,18,-69
CC(C)C(=O)NC(c1cccs1)c1cc([N+](=O)[O-])c2cccnc2c1O (stereo unspecified),-2,53,-3,8,3,-17
CCCC(=O)Nc1ccc(C(=O)NNC(=O)COc2ccc(Br)c(C)c2)cc1,6,9,50*,0,2,-21
CN(/N=C/c1ccncc1)c1cnc2ccccc2n1,7,-206,-181,11,4,-66
Cc1noc(C)c1CSCC(=O)Nc1ccc(S(=O)(=O)C(F)F)cc1,.,7,.,.,.,.
O=C(COC(=O)Cc1ccc(F)cc1)NC(=O)c1ccccc1,.,4,.,.,.,.
O=C(c1ccc(F)cc1)N(C(=O)c1ccc(F)cc1)c1ncccn1,-1,8,71*,2,-2,-32
O=C(Nc1ccc(Oc2ccccc2)cc1)C1CC1,4,32,-26,-1,-3,-6
c1ccc(-c2c[n+]3c(n2-c2ccccc2)CCC3)cc1,-4,13,.,65*,71*,-16
N/C(=N\OC(=O)c1cc([N+](=O)[O-])ccc1Cl)c1cccnc1,0,88*,.,2,-1,-29
COc1ccc(CNC(=S)NC(C)CCc2ccccc2)cc1 (stereo unspecified),-5,-1,12,6,0,-14
c1cnc2ccc(C(c3nnnn3C3CCCCC3)N3CCN(C4CCCCC4)CC3)cc2c1 (stereo unspecified),-6,6,9,33*,37*,-10
COc1ccc(OCC(O)CNS(=O)(=O)c2cccs2)cc1 (stereo unspecified),-3,6,.,.,.,-4
Cc1cc(C(=O)NCc2csc(-c3ccccc3)n2)no1,2,-82,.,.,.,-63
COc1ccc(CC(=O)Nc2cccc(-c3cn4ccccc4n3)c2)cc1,-2,-20,0,4,-2,-15
CN(C)CC(C(=O)c1ccccc1)c1ccccc1 (stereo unspecified),4,-171,94*,-1,-1,-6
Fc1ccc(-c2nc3ccccc3[nH]2)cc1,4,-96,-103,63*,2,-117
